Calls of active or inactive are those of the source. Calls follow the shape of the dose curve; as a rule, active = well fitted cell-killing curve with a large enough effect in the repeat runs; inconclusive = weak or mixed curves, or effect the other way; inactive = flat fitted curve, though single readings scatter.
Experiment: qHTS assay to identify small molecule HDAC inhibitors - cell viability counter screen (AID 1259365); also: nearly all actives have a fitted effect of over 50% in size
Settings: HCT-116 viability, CellTiter-Glo ATP luminescence, 2 h; series mostly up to 92.4 µM
From the text: U.S. Tox21 Program National Center for Advancing Translational Sciences [NCATS] NIH Chemical Genomics Center [NCGC] U.S. Environmental Protection Agency [EPA] National Institutes of Environmental Health Sciences [NIEHS] National Toxicology Program [NTP] U.S. Food and Drug Administration [FDA] Tox21 Assay Overview: Histone deacetylases (HDACs) are a group of epigenetic enzymes that regulate gene expression by histone deacetylation. HDACs are capable of introducing epigenetic modifications and such aberrations contribute to the onset and progression of several human diseases, thus making HDACs a popular therapeutic target. For identifying endogenous class I/II HDAC inhibitors a homogenous, luminogenic HDAC I/II cell based assay was used to measure the relative activity of class I and II HDACs from cells. Wild type HCT-116 cells were used to screen Tox21 compound libraries for identifying class I/II HDAC inhibitors.
Tox21 Assay Protocol Summary: HCT-116 cells were dispensed at 1,500 per well in 5uL of culture medium into white solid bottom 1536-well plates (Greiner Bio-One, Monroe, NC) using a Multidrop Combi (Thermo Scientific, Waltham, MA) dispenser. The assay plates were incubated at 37 C and 5% CO2 for an overnight, and then 23nL of compounds dissolved in DMSO and positive control were transferred using a Pintool station (Wako, San Diego, CA). The assay plates were incubated at 37C and 5% CO2 for 2hr. After compound treatment, 4uL of CellTiter-Glo reagent (Promega Corporation, Madison, WI) was added to each well of the assay plates using Flying Reagent Dispenser (FRD, Aurora Discovery, San Diego, CA) and incubated the assay plates at room temperature for 30min. The luminescence signal was quantified using a ViewLux plate reader (Perkin Elmer, Shelton, CT).

Question: For `C=C(C)C(=O)OCCCCCCCCCCOC(=O)C(=C)C`, which outcome is on record?
Answer: Its outcome is “inactive”.

Question: For `CCC(C)C1N=C(C)C(C)S1` (stereo not given), which outcome is on record?
Answer: Its outcome is “inactive”.

Question: For `O=C(O)c1cccnc1Nc1cccc(C(F)(F)F)c1`, which outcome is on record?
Answer: The outcome was “inactive”.

Question: Which outcome does the source give for `O=C(N[C@@H](Cc1ccccc1)[C@@H](O)C(=O)N1C[C@@H](O)[C@@H](O)C1)c1cc2cc(Cl)ccc2[nH]1` here?
Answer: Its outcome is “inactive”.

Question: With `c1ccc(CN(Cc2ccccc2)Cc2ccccc2)cc1` as the molecule, how does the outcome read?
Answer: Its outcome is “inactive”.

Question: Which outcome does the source give for `O=C1c2ccccc2C(=O)C1c1ccc2ccccc2n1` here?
Answer: Its outcome is “inactive”.

Question: With `SCCOCCOCCS` as the molecule, how does the outcome read?
Answer: Its outcome is “inactive”.

Question: For `C/C(=C\C(C)CC(C)CC(C)C)C1CC(=O)OC1=O` (stereo not given), which outcome is on record?
Answer: Its outcome is “inactive”.

Question: For `CCOc1ccc(NC(C)=O)cc1N`, which outcome is on record?
Answer: The outcome was “inactive”.

Question: For `S=c1[nH][nH]c(=S)s1`, which outcome is on record?
Answer: Its outcome is “inactive”.

Question: For `Clc1nc2ccccc2nc1Cl`, which outcome is on record?
Answer: The outcome was “inactive”.

Question: For `CC(C)NC(=O)c1ccccc1N`, which outcome is on record?
Answer: The outcome was “inactive”.

Question: For `O=C(O)c1cc(C(=O)O)cc([N+](=O)[O-])c1`, which outcome is on record?
Answer: Its outcome is “inactive”.

Question: With `CCCCCCCCNC` as the molecule, how does the outcome read?
Answer: The outcome was “inactive”.

Question: For `CCc1c(C)[nH]c2c1C(=O)C(CN1CCOCC1)CC2` (stereo not given), which outcome is on record?
Answer: The outcome was “inactive”.

Question: For `CC(C)=CCCC(C)C=O` (stereo not given), which outcome is on record?
Answer: The outcome was “inactive”.

Question: With `CCCCOC(=O)C(C)Oc1ccc(Oc2ccc(C(F)(F)F)cn2)cc1` (stereo not given) as the molecule, how does the outcome read?
Answer: The outcome was “inactive”.

Question: Which outcome does the source give for `CC(=O)CC/C=C(\C)CC/C=C(\C)CC/C=C(\C)CCC=C(C)C` here?
Answer: The outcome was “inactive”.

Question: With `[O-][n+]1ccc(Cl)cc1` as the molecule, how does the outcome read?
Answer: The outcome was “inactive”.

Question: For `O=P(c1ccccc1)(c1ccccc1)c1ccccc1`, which outcome is on record?
Answer: Its outcome is “inactive”.

Question: Which outcome does the source give for `CCCN(C1CCN(C(=O)C2CCNCC2)CC1)[C@@H]1CCc2ccc(OC)cc2C1` here?
Answer: The outcome was “inactive”.

Question: Which outcome does the source give for `NC(=O)c1ccccc1C(N)=O` here?
Answer: Its outcome is “inactive”.

Question: For `Clc1ccccc1-c1nc(-c2ccncc2)no1`, which outcome is on record?
Answer: The outcome was “inactive”.

Question: For `COC(=O)/C=C/C(C)=C\C=C\C(C)=C\C=C\C=C(C)\C=C\C=C(C)\C=C\C(=O)O`, which outcome is on record?
Answer: Its outcome is “inactive”.

Question: For `O=C(O)c1cccc(C(=O)O)c1C(=O)O`, which outcome is on record?
Answer: Its outcome is “inactive”.

Question: Which outcome does the source give for `CC1(C)CC(O)CC(C)(C)N1[O]` here?
Answer: The outcome was “inactive”.

Question: Which outcome does the source give for `Cc1ccc(NC(=O)c2ccc(CN3CCN(C)CC3)cc2)cc1Nc1nccc(-c2cccnc2)n1` here?
Answer: The outcome was “inactive”.

Question: Which outcome does the source give for `O=[N+]([O-])c1ccc(Cl)cc1Cl` here?
Answer: Its outcome is “inactive”.

Question: For `O=c1[nH][nH]c2ccccc12`, which outcome is on record?
Answer: Its outcome is “inactive”.

Question: Which outcome does the source give for `C1CCN(CN2CCCCC2)CC1` here?
Answer: Its outcome is “inactive”.

Question: With `O=[N+]([O-])c1cccc(I)c1` as the molecule, how does the outcome read?
Answer: Its outcome is “inactive”.

Question: With `CC(C)(O)C(=O)O` as the molecule, how does the outcome read?
Answer: Its outcome is “inactive”.

Question: For `Sc1nc(S)nc(S)n1`, which outcome is on record?
Answer: Its outcome is “inactive”.

Question: With `Nc1ncnc2c1ncn2[C@@H]1O[C@H](CO)[C@@H](O)[C@H]1O` as the molecule, how does the outcome read?
Answer: Its outcome is “inactive”.

Question: With `O=C(OC1C[C@H]2CC[C@@H](C1)[N+]21CCCC1)C(O)(c1ccccc1)c1ccccc1` (stereo not given in full) as the molecule, how does the outcome read?
Answer: Its outcome is “inactive”.

Question: Which outcome does the source give for `CCC1=C(C)CN(C(=O)NCCc2ccc(S(=O)(=O)NC(=O)NC3CCC(C)CC3)cc2)C1=O` (stereo not given) here?
Answer: The outcome was “inactive”.

Question: Which outcome does the source give for `CC(CC(C#N)(c1ccccc1)C(C)C)N(C)C` (stereo not given) here?
Answer: Its outcome is “inactive”.

Question: For `C[C@H]1C[C@H]2[C@@H]3CCC4=CC(=O)C=C[C@]4(C)[C@@]3(F)[C@@H](O)C[C@]2(C)[C@@]1(O)C(=O)COP(=O)(O)O`, which outcome is on record?
Answer: The outcome was “inactive”.

Question: Which outcome does the source give for `C/C(=C(\CCO)SS/C(CCO)=C(\C)N(C=O)Cc1cnc(C)nc1N)N(C=O)Cc1cnc(C)nc1N` here?
Answer: The outcome was “inactive”.

Question: For `CC(C)=CCC/C(C)=C/C=N/O`, which outcome is on record?
Answer: Its outcome is “inactive”.

Reference: PubChem BioAssay (Tox21)
